Source: PubChem (National Center for Advancing Translational Sciences (NCATS))
JMJD2A Tudor – inhibitors of human JMJD2A Tudor domain. Potency, µM (titrated, usually from 114 µM), for inactives: top-dose activity change, negative = inhibition, actives largely listed as inhibitors. AlphaScreen JMJD2A-Tudor / H3K4me3 peptide binding. AID 504339. O75164. 4.4% of 390,000 active; further: on the % scale 0 is the no-effect control and ±100 the full control effect; nearly all actives have a fitted effect of over 50% in size
BAZ2B inh – BAZ2B (human) inhibition | AlphaScreen BAZ2B-H3K14Ac peptide displacement | Potency, µM (highest dose often 114 µM), for the others: top-dose activity change, negative = inhibition, usual class: inhibitors | 4.4% of 360,000 active | AID 504333; further: on the % scale 0 is the no-effect control and ±100 the full control effect; nearly all actives have a fitted effect of over 60% in size
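Inhibition is scored as reduced AlphaScreen emission. The BAZ2B/b-H3(5-23)K14Ac complex (50 nM each) in PBS pH 7.4, 0.01% Tween-20 meets compound (up to 110 uM) for 30 min at RT before bead addition.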
G9a block – inhibitors of human histone lysine methyltransferase G9a. Q96KQ7. G9a H3K9 monomethylation, AlphaScreen, 2 h. Potency, µM (series often up to 102 µM), without a hit: at the highest dose activity, negative = inhibition, usual class: inhibitors. 8.8% of 350,000 active. AID 504332; further: on the % scale 0 is the no-effect control and ±100 the full control effect; nearly all actives have a fitted effect of over 75% in size
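Chemiluminescent proximity detection of H3K9 monomethylation, read after 10 min bead incubation in the dark. Reaction: 20 nM G9a, 500 nM biotin-H3K9 peptide, 20 uM SAM cofactor, 2 h, room temperature, following 15 min enzyme-compound preincubation.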
HP1b binding inh – HP1-beta chromodomain-methylated histone interaction inhibition | AlphaScreen HP1-beta / biotin-H3K9me3 peptide binding | 0.56% of 390,000 active | Potency, µM (top dose mostly 114 µM), for inactives: at the top dose activity change, negative = inhibition, actives largely listed as inhibitors | AID 540317 | P83916; further: nearly all actives have a fitted effect of over 70% in size
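AlphaScreen: HP1-beta (50 nM) preformed 30 min with biotin-H3(1-18)K9me3 peptide (50 nM) in PBS pH 7.4, 0.01% Tween-20. Compound added for 30 min at RT, then streptavidin donor/nickel chelate acceptor beads (10 ug/mL) for 30 min.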
Sfp PPTase inh – blocks B. subtilis Sfp PPTase activity | Q9F4F7 | Biochemical Sfp PPTase activity, qHTS | Potency, µM, for the others: largest response in the series, negative = inhibition, actives largely listed as inhibitors | 3.5% of 310,000 active | AID 1490;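 further: the enzyme is Sfp with the accession as filed and its product quenches rhodamine fluorescence; 0% = enzyme reaction without inhibitor and -100% = no enzyme wells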
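Buffer: 50 mM Hepes-Na pH 7.6, 10 mM MgCl2, 0.01% Nonidet P-40, 0.01% BSA. Enzyme 15 nM, pre-exposed to compound 15 min; substrates then added and fluorescence change tracked over 30 min.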
TDP1 inh – inhibitors of human tyrosyl-DNA phosphodiesterase TDP1. Potency, µM (top dose mostly 130 µM), without a hit: at the highest dose activity change, negative = inhibition, actives largely listed as inhibitors. 0.28% of 350,000 active. Q9NUW8. recombinant TDP1, AlphaScreen DNA substrate cleavage; further: on the % scale 0 is the no-effect control and ±100 the full control effect; nearly all actives have a fitted effect of over 40% in size
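Compounds were preincubated with Tdp1 (1 nM final) for 15 min at room temperature before substrate (15 nM final) started a 5 min reaction; beads (10 ug/ml final) were then added for 10 min before AlphaScreen detection.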
An asterisk follows results filed as active; ? = inconclusive; / = not tested or not shown; [ ] = remark or other dose. Only some compounds are listed: those with a hit (about 12% of all), similar ones and a draw of the others. The call rests on the fitted dose curve; in most records, active means well fitted curve in the direction sought with a large enough effect; inconclusive means small, poorly fitted or top-dose-only effect, or another doubt; inactive means no such curve, though single readings can be large; an effect the other way counts as inactive or inconclusive. Potency means the concentration at half of the fitted maximal effect.

SMILES	JMJD2A Tudor	BAZ2B inh	G9a block	HP1b binding inh	Sfp PPTase inh	TDP1 inh
CCCCN1CCc2c([nH]c3c(C)cccc23)C1=O	20µM*	-20%	-23%[59 µM]	?	-12%	-3%
CN1CCC(CNC(=O)Nc2csc3ccccc23)CC1	-15%	-11%	/	27%	79µM*	4%
COc1ccc(-c2cc3nc(CCl)[nH]c(=O)c3s2)cc1	?	-38%	50µM*	25%[57 µM]	-2%	5%
COc1cc(/C=C2\SC(N)=NC2=O)cc(Br)c1O	-26%	?	-8%[0.501 µM]	2%	4%	/
CCSc1nc2sc3c(c2c2[n+]1CC(CBr)O2)CCCC3 (stereo unspecified)	56µM*	56µM*	25µM*	-24%	50µM*	-1%
O=[N+]([O-])c1ccc(N2CCN(CCOCCO)CC2)c([N+](=O)[O-])c1	7.9µM*	32µM*	/	?	-22%	-8%
CSc1ccc(CN2CCC(Cc3ccccc3)CC2)cc1	35µM*	71µM*	7.1µM*	-10%	-10%	/
Cc1ccc(NC(=O)CN(C)C(=O)c2cccc(-n3cccc3)c2)cc1	?	11µM*	25µM*	20µM*	/	/
N#CC1(NC(=O)COc2ccc(C(N)=O)cc2)CCCC1	-7%	/	/	24%	/	1%
O=C(Cn1cc(SCc2ccc(Cl)cc2)c2ccccc21)N1CCCC1	-16%	6%	-7%[59 µM]	42%	/	3%
COc1cc(C(=S)N2CCOCC2)cc(OC)c1OS(=O)(=O)c1ccc(NC(C)=O)cc1	-18%	-6%	-31%[59 µM]	19%	3%	4%
COc1cc(-c2c(C#N)c(N)nc3[nH]c(=S)[nH]c(=O)c23)ccc1O	-14%	-5%	71µM*	43%	-17%	/
O=C(CCn1c(=S)oc2ccccc21)Nc1ccccc1Br	-6%	-2%	-13%	45%	11%	/
CCOc1ccc(C(=O)C(C)OC(=O)Cn2c(C)csc2=O)cc1 (stereo unspecified)	-15%	-17%	-42%	19%	/	0%
N=C1/C(=C\c2ccc(Br)o2)C(=O)N=C2SC(CC(=O)N3CCCCC3)=NN12	-31%	?	45µM*	17%	4%	-12%
Cc1ccc(NC(=S)N(Cc2ccc(Br)cc2)Cc2ccc(C(=O)O)cc2)cc1C	-27%	-28%	45µM*	-19%	17%	-2%
CCc1ccc(C2c3c(oc4ccc(F)cc4c3=O)C(=O)N2c2nc(C)c(C(=O)OC)s2)cc1 (stereo unspecified)	6%	2%	2%[59 µM]	39%	/	4%
O=C1N=C(N2CCCC2)S/C1=C\c1ccccc1	56µM*	13%	-8%[59 µM]	-16%	21%	0%
